# Assay results reported in ChEMBL document CHEMBL1157539, “Thousands of chemical starting points for antimalarial lead identification” (Nature, 2010).
# What was measured:
# Assay type in all cases: functional
# [1] = tested on: Plasmodium falciparum; experiment: GSK_TCMDC: Inhibition of Plasmodium falciparum 3D7 in whole red blood cells, using parasite LDH activity as an index of growth. Test compounds present at 2uM
# [2] = tested on: Plasmodium falciparum; experiment: GSK_TCMDC: Inhibition of Plasmodium falciparum Dd2 in whole red blood cells, using parasite LDH activity as an index of growth. Test compounds present at 2uM
# [3] = tested on: HepG2; experiment: GSK_TCMDC: Percent inhibition of human HepG2 cell line. Test compounds present at 10uM.
SMILES,Inhibition [1],Inhibition [2],Inhibition [3]
CCCNCc1ccc(-c2ccc(CN(CCOC)C(=O)[C@H]3CCCO3)cc2)nc1.O=C(O)C(F)(F)F,98%,6%,1%
COc1ccc(-n2ccnc2)cc1CNC1CCN(CC2Cn3c(=O)ccc4ccc(F)c2c43)CC1.O=C(O)C(F)(F)F (stereo not drawn),99%,18%,25%
COc1ccc2nccc(N3CCN(CCNCc4ccc5c(n4)NC(=O)CO5)CC3)c2n1.Cl,98%,12%,10%
C[C@@H](CNc1ccnc(Nc2ccc3[nH]c(=O)[nH]c3c2)n1)c1ccccc1,100%,1%,42%
COc1c(C2CCN(CCCCNC(=O)c3ccc(-c4ccc(C(F)(F)F)cc4)c(C(=O)OC(C)C)c3)CC2)ccc2c1CCCC2,90%,30%,24%
O=C(/C=C/c1ccc(Cl)c(Cl)c1)N1CCC(CN2CCC(c3c[nH]c4ccncc34)CC2)CC1,100%,72%,44%
O=C(NNC(=O)c1ccc(CN2CCC(c3nc4ccccc4[nH]3)CC2)cc1)Nc1ccc(Oc2ccccc2)cc1.O=C(O)C(F)(F)F,86%,–,0%
O=C(NCc1ccc(F)cc1)Nc1ccc(-c2cccc(-c3nc4cc(C(F)(F)F)ccc4[nH]3)c2)cc1,100%,92%,41%
Cc1cccc(Cl)c1S(=O)(=O)N1CCCCC(c2ccc(C(F)(F)F)cc2)=N1,100%,100%,5%
Cl.Clc1ccc(OCc2ccccc2)c(Cc2ccc(-c3nc4cnccc4[nH]3)o2)c1,99%,6%,2%
CC(=O)c1cc(N2CCOCC2)ccc1N,91%,43%,7%
OC(CNCCCc1ccccc1)c1cc(OCc2ccccc2)cc(OCc2ccccc2)c1 (stereo not drawn),93%,85%,8%
COc1ccc(-c2cnc3ccc(NCc4ccc(S(N)(=O)=O)cc4)nn23)cn1,98%,98%,16%
COc1ccc(CNCc2cccc(-c3ccc(-c4nc5cccc(C)c5[nH]4)s3)c2)cc1.O=C(O)C(F)(F)F,100%,65%,24%
CN(C)Cc1cccc(-c2ccc(NC(=O)c3ccc4c(=O)n(Cc5cnn(C)c5)cnc4c3)cc2)c1,80%,–,12%
COc1ccccc1C1CC(c2ccccc2)=NN1C(=O)c1ccccc1 (stereo not drawn),100%,93%,13%
CCN(CC)CCCC(C)N=c1cc(C=Cc2ccccc2Cl)[nH]c2cc(Cl)ccc12.O=P(O)(O)O (stereo not drawn),99%,77%,0%
O=C(/C=C/c1ccc(Cl)c(Cl)c1)NCCCCCN1CCC(NC(=O)Nc2ccc(F)c(F)c2)CC1,99%,4%,24%
Cc1ccc(Cn2cnc3cc(C(=O)Nc4ccc(-c5cccc(CN(C)C)c5)cc4)ccc3c2=O)o1,99%,39%,22%
CC(C)(C)COC(=O)c1ccc(NC(=O)N[C@@H](Cc2ccc(O)cc2)C(=O)NC2CCN(Cc3ccc(O)cc3)C2)cc1.O=C(O)C(F)(F)F (stereo partly drawn),94%,21%,3%
O=C(O)C(F)(F)F.c1cc(-c2ccc(CNCCCN3CCOCC3)cc2)cc(-c2nc3ccccc3[nH]2)c1,100%,0%,26%
CCCOc1ccc(-c2nonc2NC(=O)c2ccccc2OC)cc1OCCC,98%,82%,23%
O=C(Nc1ccon1)c1cc(-c2cccnc2)nc2ccc(Cl)cc12,98%,76%,0%

SMILES,Inhibition [1],Inhibition [2],Inhibition [3]
CC(=O)N[C@H](C(=O)Nc1ccc(-c2ccc(-c3nc4cc(C(F)(F)F)ccc4[nH]3)s2)cc1)C(C)C,88%,61%,42%
CC(=O)N(C)C1CCN(Cc2cccc(-c3ccc(-c4nc5cc(C(F)(F)F)ccc5[nH]4)cc3)c2)C1.O=C(O)C(F)(F)F (stereo not drawn),100%,94%,31%
CCOC(=O)c1c(NC(NC(=O)c2ccc(C(C)(C)C)cc2)C(Cl)(Cl)Cl)sc2c1CCCC2 (stereo not drawn),98%,94%,1%
COc1cc(Nc2nccc(N3CCC(NC(=O)Nc4ccc5c(c4)OCO5)C3)n2)cc(OC)c1OC (stereo not drawn),96%,74%,9%
COc1ccc(Br)cc1/C=C/C(=O)Nc1ccc(C2CCCN(C)C2)cc1.O=CO (stereo not drawn),100%,35%,18%
CON=Cc1sc(CNCCCN=c2cc(O)c3ccccc3[nH]2)c(C)c1Br.Cl,96%,63%,0%
Cc1cc(OCCCN2CCCC2)ccc1NC(=O)COc1ccc(Cl)cc1C(=O)c1cc(C#N)cc(C(F)(F)F)c1,85%,–,18%
S=C(Nc1ccc(Cl)cc1)Nc1ccc(Nc2ccccc2)cc1,84%,–,14%
COc1ccc(CCN2CC[C@H](CNc3nc(-c4ccccc4)nc4ccccc34)C2)cc1S(N)(=O)=O.O=C(O)C(F)(F)F,85%,–,54%
CO/N=C(\C)c1ccc2c(c1)CCN(CCC1CCC(NC(=O)c3cccc(-c4noc(C)n4)c3)CC1)CC2.Cl (stereo not drawn),90%,–,42%
Br.Oc1ccc(CCNCCCCCNCCCc2ccc(Cl)cc2)cc1O,91%,–,22%
O=C(O)C(F)(F)F.O=C(O)CCc1ccc(-c2c[nH]c3ncc(-c4ccc5ncccc5c4)cc23)cc1,88%,–,30%
COc1ccc(C2CC(c3cccs3)=NN2C(=O)COc2cccc(C(C)=O)c2)cc1OC (stereo not drawn),99%,–,10%
CC(C)C(=O)NC(NC(=S)Nc1ccc(Br)cc1)C(Cl)(Cl)Cl (stereo not drawn),93%,–,0%
O=[N+]([O-])c1ccc(-n2nc(-c3cccnc3)n(Cc3ccco3)c2=S)c(Cl)c1,95%,–,13%
Cc1nc(Cl)c2c(-c3ccccc3)csc2n1,84%,–,0%
COc1cccc(-c2cc3c(NCc4ccncc4)nccc3s2)c1,87%,–,0%
CC(CC1CCCCC1)NCc1ccccc1OCCC(=O)N1CCCC1C(N)=O (stereo not drawn),97%,–,5%
N#Cc1cc(N(CCCOc2cccc(OC(F)(F)F)c2)Cc2ccccc2C(F)(F)F)ccc1C(F)(F)F,94%,–,2%
O=C(Nc1cccc(-c2nn3ccccc3c2-c2ccnc(Nc3cccc(F)c3)n2)c1)C1CCCCC1,85%,–,44%
Cc1csc2nc(C(C)c3ccc(NC(=O)c4cccs4)cc3)oc(=O)c12 (stereo not drawn),90%,–,0%
C=CCOc1cc(Cc2cnc(N)nc2N)cc(OC)c1OC.Cl,81%,–,0%
Brc1ccsc1-c1nc(NC2CCN(Cc3ccccc3)CC2)no1,80%,–,0%

SMILES,Inhibition [1],Inhibition [2],Inhibition [3]
CCN(CC)CCCN(C(=O)Nc1cc(F)cc(F)c1)c1nc(-c2ccc(F)cc2)cs1,82%,–,27%
O=C(Nc1ccc(C(F)(F)F)cc1)c1cc(Cl)cc2nc(C(F)(F)F)[nH]c12,100%,–,86%
COc1cc(OC)cc(C(=O)Nc2nc(-c3ccc(NC(=O)c4ccccc4)cc3)cs2)c1,88%,–,16%
CNC(=O)c1ccc(/C=C/C(=O)N2CCc3ccc(-c4ccccc4)cc3C2c2cccc(C(F)(F)F)c2)cc1 (stereo not drawn),91%,–,9%
CN(C)c1ccc(NC(=O)Nc2ccnc3ccccc23)cc1Br.Cl,98%,–,21%
CCCN1CCN(CCNc2c3ccccc3nc3ccccc23)CC1,88%,–,13%
NC(=O)c1sc(-n2cnc3ccc(C(=O)NCCN4CCOCC4)cc32)cc1OCc1ccccc1C(F)(F)F.O=CO,81%,–,0%
COc1ccc(Cl)cc1N1CCN(CCCNC(=O)c2ccc(-c3nc4c(C)cccc4[nH]3)s2)CC1,98%,–,0%
c1ccc2sc(-c3csc(Nc4ccncc4)n3)nc2c1,86%,–,0%
COc1ccc(NS(=O)(=O)c2ccc(Oc3nc(C)nc4sc5c(c34)CCCC5)cc2)cc1,96%,–,5%
O=C(NCCCCN1CCC(c2ccc3c(c2OCCOCCO)CCCC3)CC1)c1ccc(-c2ccc(C(F)(F)F)cc2)cc1,97%,–,44%
CC(Sc1nnc(-c2ccccc2Br)[nH]1)C(=O)Nc1ccc(F)cc1 (stereo not drawn),90%,–,0%
CC1CN(c2ccc3[nH]cc(Sc4ccc(-c5cccs5)cc4)c3c2)CC(C)N1.Cl (stereo not drawn),89%,–,29%
O=C(Nc1cccc(Cl)c1)c1cc2ccccc2cc1O,97%,–,4%
CC(C)(C)c1cc(Cl)cc(C(=O)Nc2cc([N+](=O)[O-])ccc2Cl)c1O,91%,–,79%
COc1cc(Cc2cnc(N)nc2N)ccc1OCc1csc(-c2ccc(Cl)cc2)n1,93%,–,39%
CC(C)Cc1csc(NC(=O)C=Cc2ccco2)c1C(=O)O,82%,–,4%
COc1c(C2CCN(CCCCNC(=O)C=Cc3ccccc3C(F)(F)F)CC2)ccc2c1CCCC2,96%,–,98%
COc1cc2c(cc1C(F)(F)F)N(C(=O)Nc1ccc(Br)cn1)CC2,97%,–,16%
CCCCNC(=O)C1CCCN(C(=O)c2ccc(O)c(-c3ccc(Cl)c(Cl)c3)c2)C1 (stereo not drawn),83%,–,3%
COc1ccc2c(c1)C(C)(CCCN(C)C)C(=O)N2C.O=C(O)C(=O)O (stereo not drawn),93%,–,8%
COc1cc2ncnc(Nc3ccc(OC(F)(F)c4ccccc4)cc3)c2cc1OC.Cl,91%,–,14%
